According to PubChem BioAssay:
Values without a mark were called inactive. For some assays here: Results with a measured potency or affinity are listed apart. Activity calls are given as the source filed them. Unless noted, how the calls were made is not given here.

Columns and labels:
[1] = antimalarial activity against Dd2 strain (AID 2302;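 active means growth inhibition above 50% at the single 2 µM test dose, taken to imply half-maximal potency below 2 µM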;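 further: 0% = DMSO untreated growth and 100% = chloroquine plus artemisinin killed control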); details: P. falciparum Dd2 in RBCs, LDH growth readout, 72 h; at 2 µM; stronger effect = higher value
[2] = HepG2 cytotoxicity, primary screen, cytotoxicity control for P. falciparum antimalarial project, cell-based, ATP luminescence (AID 2303;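 active means inhibition above 50%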;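 further: 0% = DMSO wells and 100% = digitonin-killed cells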); details: HepG2 viability, 24-48 h, at 10 µM, stronger effect = higher value
[3] = molecular target: L-lactate dehydrogenase (Plasmodium falciparum (isolate CDC / Honduras)) (UniProt Q27743); assay: PfLDH activity inhibition – cell lysate, 3D7 strain, counter-screen for P. falciparum growth inhibition project (AID 2304);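 further: 0% = vehicle and 100% = reference inhibitor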; details: P. falciparum 3D7 crude extract, LDH APAD/NBT absorbance; at 2 µM; stronger effect = higher value
Sequence of L-lactate dehydrogenase (Plasmodium falciparum (isolate CDC / Honduras)) (Q27743 whole entry, looked up): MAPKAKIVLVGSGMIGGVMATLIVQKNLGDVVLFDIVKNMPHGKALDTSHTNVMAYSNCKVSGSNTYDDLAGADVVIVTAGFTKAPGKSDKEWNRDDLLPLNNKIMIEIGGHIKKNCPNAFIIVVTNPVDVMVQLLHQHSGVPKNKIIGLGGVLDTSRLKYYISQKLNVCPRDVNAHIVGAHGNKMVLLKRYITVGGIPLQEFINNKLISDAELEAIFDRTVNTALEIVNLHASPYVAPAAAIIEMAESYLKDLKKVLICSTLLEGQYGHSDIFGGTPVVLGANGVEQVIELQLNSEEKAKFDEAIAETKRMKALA

[4] = inhibition of 3D7 malaria parasite growth – strain 3D7 (AID 2306);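 further: 0% = DMSO wells and 100% = chloroquine plus artemisinin control wells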; details: P. falciparum 3D7 erythrocytic growth, LDH absorbance, 72 h; at 2 µM; stronger effect = higher value
[5] = molecular target: Calcium-dependent protein kinase 1 (Plasmodium falciparum (isolate 3D7)) (UniProt P62344); assay: PfCDPK1 kinase inhibitors, biochemical, TCAMS library (AID 1159585; cut-off not given, nearly all actives have IC50 up to about 0.98 µM;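 further: inhibitors leave more ATP so luminescence rises with inhibition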); details: recombinant PfCDPK1, Kinase-Glo ATP depletion luminescence
Sequence of Calcium-dependent protein kinase 1 (Plasmodium falciparum (isolate 3D7)) (P62344 whole entry, looked up): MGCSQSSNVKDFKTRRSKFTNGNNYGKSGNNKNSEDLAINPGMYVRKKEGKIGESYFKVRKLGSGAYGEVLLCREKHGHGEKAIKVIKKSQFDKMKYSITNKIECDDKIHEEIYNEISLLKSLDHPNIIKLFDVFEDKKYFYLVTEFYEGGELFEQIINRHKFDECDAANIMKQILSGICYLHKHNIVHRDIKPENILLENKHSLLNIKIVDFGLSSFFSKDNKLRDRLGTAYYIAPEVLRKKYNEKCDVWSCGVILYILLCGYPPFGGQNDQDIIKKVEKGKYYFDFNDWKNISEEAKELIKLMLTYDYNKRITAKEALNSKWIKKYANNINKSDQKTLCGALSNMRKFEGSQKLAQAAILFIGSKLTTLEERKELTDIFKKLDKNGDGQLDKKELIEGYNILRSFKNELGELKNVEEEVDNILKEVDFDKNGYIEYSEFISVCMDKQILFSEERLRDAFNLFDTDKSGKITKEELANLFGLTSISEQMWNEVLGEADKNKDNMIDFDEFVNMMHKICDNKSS

[6] = molecular target: Plasmodium falciparum protein kinase 6 (PK6, PF3D7_1337100) (UniProt Q8IDW1); assay: PfPK6 kinase inhibitors, biochemical, TCAMS library (AID 1159586); details: recombinant PfPK6, Kinase-Glo ATP depletion luminescence
Sequence of Plasmodium falciparum protein kinase 6 (PK6, PF3D7_1337100) (Q8IDW1 1-305): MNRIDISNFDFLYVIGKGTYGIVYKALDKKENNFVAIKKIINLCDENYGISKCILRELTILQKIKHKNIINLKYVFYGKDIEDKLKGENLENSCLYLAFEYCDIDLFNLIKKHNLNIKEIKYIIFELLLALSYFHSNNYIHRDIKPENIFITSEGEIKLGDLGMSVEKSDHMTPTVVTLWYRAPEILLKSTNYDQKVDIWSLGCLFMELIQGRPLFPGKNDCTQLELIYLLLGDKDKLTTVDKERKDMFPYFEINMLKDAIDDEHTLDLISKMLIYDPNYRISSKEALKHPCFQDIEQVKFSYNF

[7] = molecular target: Protein kinase 7 (PK7), Plasmodium falciparum 3D7 (PF3D7_0213400) (UniProt Q7YTF7); assay: inhibition of Plasmodium PK7 catalytic activity – biochemical, TCAMS antimalarial set, Kinase-Glo luminescence (AID 1159587); details: recombinant PfPK7, Kinase-Glo ATP depletion luminescence
Sequence of Protein kinase 7 (PK7), Plasmodium falciparum 3D7 (PF3D7_0213400) (Q7YTF7 1-343): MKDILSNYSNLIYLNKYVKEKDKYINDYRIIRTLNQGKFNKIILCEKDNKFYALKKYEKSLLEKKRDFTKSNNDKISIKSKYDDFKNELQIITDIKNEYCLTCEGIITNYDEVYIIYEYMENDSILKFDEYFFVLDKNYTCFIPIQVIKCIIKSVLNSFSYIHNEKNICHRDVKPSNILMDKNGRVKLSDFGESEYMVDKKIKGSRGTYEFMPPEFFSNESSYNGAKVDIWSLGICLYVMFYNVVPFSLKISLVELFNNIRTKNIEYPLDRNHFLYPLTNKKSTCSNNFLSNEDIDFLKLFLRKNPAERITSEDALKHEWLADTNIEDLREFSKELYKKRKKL

[8] = molecular target: Calcium-dependent protein kinase 4 (Plasmodium falciparum (isolate 3D7)) (UniProt Q8IBS5); assay: PfCDPK4 kinase inhibitors, biochemical, TCAMS library (AID 1159588; cut-off not given, nearly all actives have IC50 up to about 0.91 µM); details: recombinant PfCDPK4, Kinase-Glo ATP depletion luminescence
Sequence of Calcium-dependent protein kinase 4 (Plasmodium falciparum (isolate 3D7)) (Q8IBS5 whole entry, looked up): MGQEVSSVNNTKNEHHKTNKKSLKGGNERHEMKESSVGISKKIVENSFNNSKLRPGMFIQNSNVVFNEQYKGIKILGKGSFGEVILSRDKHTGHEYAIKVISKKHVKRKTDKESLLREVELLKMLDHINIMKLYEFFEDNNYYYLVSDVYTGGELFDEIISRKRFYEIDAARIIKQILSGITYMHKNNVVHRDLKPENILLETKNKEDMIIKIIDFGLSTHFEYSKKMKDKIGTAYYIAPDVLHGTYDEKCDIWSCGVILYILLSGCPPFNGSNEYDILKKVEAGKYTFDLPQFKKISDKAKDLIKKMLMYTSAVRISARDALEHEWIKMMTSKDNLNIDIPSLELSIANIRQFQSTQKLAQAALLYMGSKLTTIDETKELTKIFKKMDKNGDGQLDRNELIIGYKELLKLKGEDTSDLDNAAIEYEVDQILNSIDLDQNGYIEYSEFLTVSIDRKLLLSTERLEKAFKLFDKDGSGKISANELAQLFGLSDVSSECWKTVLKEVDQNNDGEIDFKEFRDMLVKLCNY

SMILES	growth inhibition [1]	inhibition [2]	inhibition [3] [%]	growth inhibition [4]	outcome [5]	outcome [6]	outcome [7]	outcome [8]
CCCCOc1ccc(C(O)C(CN2CCCCC2)c2ccccc2)cc1 (stereo not given)	84% (active)	7%	3	90% (active)	inactive	inactive	inactive	inactive
CCN(CCCN1CCCCC1)c1nc(C)cc(Nc2ccc(Cl)cc2)n1	92% (active)	30%	3	98% (active)	inactive	inactive	inactive	inactive
COc1ccc(CN2CCC(CNC(C)c3cccc4ccccc34)CC2)cc1 (stereo not given)	26%	58% (active)	-2	102% (active)	inactive	inactive	inactive	inactive
Clc1ccc(Nc2nc(Nc3ccc(Cl)c(Cl)c3)nc(Sc3nc4ccccc4[nH]3)n2)cc1Cl	100% (active)	10%	1	99% (active)	inactive	inactive	inactive	inactive
CCCCOC(=O)C1=C(C)NC2=C(C(=O)CC(c3ccc(OC)c(OC)c3)C2)C1c1ccc(O)cc1 (stereo not given)	75% (active)	-6%	2	90% (active)	inactive	inactive	inactive	inactive
O=C(NCCCN1CCN(c2cccc(Cl)c2)CC1)c1ccc(-c2nc3cc(Cl)c(Cl)cc3[nH]2)cc1	95% (active)	3%	-1	98% (active)	inactive	inactive	inactive	inactive
CCN=C1NC2=C(CC(C(C)(C)C)CC2)C2(CCC(C(C)(C)C)CC2)S1 (stereo not given)	99% (active)	40%	4	99% (active)	inactive	inactive	inactive	inactive
Cc1ccc(N2C(N)=NC(N)=NC2(C)C)cc1Cl	77% (active)	66% (active)	-4	90% (active)	inactive	inactive	inactive	inactive
N=C(N)c1ccc(OCc2cccc(COc3ccc(C(=N)N)cc3I)c2)c(I)c1	100% (active)	7%	2	102% (active)	inactive	inactive	inactive	inactive
O=C(NCCCCN1CCC(c2ccc3ccccc3c2O)CC1)c1ccc(-c2ccc(Cl)cc2)cc1	99% (active)	84% (active)	-2	101% (active)	inactive	inactive	inactive	inactive
CC(C)Nc1nc(NC2CCCCC2)nc(N2CCCCCCC2)n1	96% (active)	13%	2	86% (active)	inactive	inactive	inactive	inactive
Cc1cc(NC(=O)NCCN2CCC(NC(=O)c3ccc(C(F)(F)F)cc3)CC2)c2ccccc2n1	75% (active)	3%	-3	98% (active)	inactive	inactive	inactive	inactive
O=[N+]([O-])c1cccc(Nc2cncc(-c3ccc(CO)cc3)c2)c1	96% (active)	16%	-5	85% (active)	inactive	inactive	inactive	inactive
CC(C)(C)SCC(O)Cn1c2ccc(Br)cc2c2cc(Br)ccc21 (stereo not given)	79% (active)	4%	1	87% (active)	inactive	inactive	inactive	inactive
COc1ccc(-c2cnc3[nH]cc(-c4ccc(CCC(=O)O)cc4)c3c2)cn1	95% (active)	25%	-5	98% (active)	inactive	inactive	inactive	inactive
COc1ccc2nccc([C@@H](O)CN3CCC(NCc4[nH]c5ccccc5c4F)CC3)c2c1	61% (active)	19%	3	102% (active)	inactive	inactive	inactive	inactive
C=CCc1cc(SC)ccc1Oc1ccc(N)cc1	2%	12%	4	96% (active)	inactive	inactive	inactive	inactive
O=C(Nc1ccc(C(=O)OCC(c2ccccc2)c2ccccc2)cc1)N[C@@H](Cc1ccc(O)cc1)C(=O)NC1CCN(Cc2ccc(O)cc2)C1 (stereo not given in full)	-4%	-9%	1	96% (active)	inactive	inactive	inactive	inactive
Cc1noc(C)c1-c1cccc(CNCc2ccc(-c3ccc(-c4nc5c(C)cccc5[nH]4)cc3)cc2)c1	95% (active)	28%	5	102% (active)	inactive	inactive	inactive	inactive
O=C(CNc1ccncc1)c1c[nH]c2ccccc12	62% (active)	31%	-3	90% (active)	inactive	inactive	inactive	inactive

SMILES	growth inhibition [1]	inhibition [2]	inhibition [3] [%]	growth inhibition [4]	outcome [5]	outcome [6]	outcome [7]	outcome [8]
CCOC(=O)Nc1cc(-c2csc(N=C(N)N)n2)cc([N+](=O)[O-])c1	88% (active)	12%	-8	101% (active)	inactive	inactive	inactive	inactive
CN(C)C(=O)n1cnc(S(=O)(=O)N(C)c2ccc(Cl)cc2)n1	80% (active)	7%	3	88% (active)	inactive	inactive	inactive	inactive
CC(=O)c1ccc(N2CCN(CCC3(c4ccc(Cl)c(Cl)c4)COCN(C(=O)c4ccccc4)C3)CC2)cc1 (stereo not given)	95% (active)	12%	5	88% (active)	inactive	inactive	inactive	inactive
CCCc1cc2c3c(N)nc(N)nc3ccc2n1C(CC)CC	73% (active)	70% (active)	-1	102% (active)	inactive	inactive	inactive	inactive
Cc1ccc(-c2nnc(Nc3ccc(C(=O)N4CCCCC4)cc3)c3ccccc23)cc1S(=O)(=O)NCC1CCCO1 (stereo not given)	99% (active)	-5%	-4	99% (active)	inactive	inactive	inactive	inactive
Nc1nc(N)c2cc(CNc3ccc(Cl)c(Cl)c3)ccc2n1	55% (active)	62% (active)	5	93% (active)	inactive	inactive	inactive	inactive
O=C1CCCN1CCCNCc1cccc(-c2ccc(-c3nc4ccc(C(F)(F)F)cc4[nH]3)cc2)c1	96% (active)	15%	-3	101% (active)	inactive	inactive	inactive	inactive
Cc1cccc2[nH]c(-c3ccc(-c4ccc(CN5CCN(CC6CCCN(C)C6)CC5)cc4)s3)nc12 (stereo not given)	99% (active)	63% (active)	-3	101% (active)	inactive	inactive	inactive	inactive
Nc1nccc2ccc(-c3ccnc(NCc4cccnc4)n3)cc12	95% (active)	11%	-3	101% (active)	inactive	inactive	inactive	inactive
CCCC1(NC[C@@H](O)[C@H](Cc2ccccc2)NC(=O)c2cc(NCC)cc(N3CCCCS3(=O)=O)c2)CC1	98% (active)	1%	0	98% (active)	inactive	inactive	inactive	inactive
O=S(=O)(ON=C1CCc2ccccc21)c1ccc(Cl)cc1	79% (active)	-2%	3	100% (active)	inactive	inactive	inactive	inactive
O=C(N[C@@H](Cc1ccccc1)[C@H](O)CNCCC(F)(F)F)c1cccc(OCC2CC2)c1	95% (active)	0%	-1	98% (active)	inactive	inactive	inactive	inactive
COc1cc2[nH]c(-c3ccc(O)cc3)c(C)c(=O)c2c(OC)c1OC	94% (active)	1%	0	100% (active)	inactive	inactive	inactive	inactive
COc1cccc(OC)c1-c1ccccc1NC(=O)N1CCCc2cc(C)ccc21	84% (active)	51% (active)	5	82% (active)	inactive	inactive	inactive	inactive
Cc1nn(CC(O)Cn2c3ccc(Br)cc3c3cc(Br)ccc32)c(C)c1Br (stereo not given)	81% (active)	4%	1	98% (active)	inactive	inactive	inactive	inactive
O=C(Nc1cccc(CCNCc2ccccc2)c1)Nc1cccc2ccccc12	8%	13%	1	102% (active)	inactive	inactive	inactive	inactive
COc1ccc2ncc(F)c(CCN3CC[C@@H](CNCc4cc(C)c5c(c4)OCCO5)C3)c2n1	44%	22%	0	98% (active)	inactive	inactive	inactive	inactive
CCCC(C)Nc1nc(C)cc(N[C@@H](CC(C)C)C(=O)NCCc2ccccc2)n1 (stereo not given in full)	51% (active)	9%	-2	96% (active)	inactive	inactive	inactive	inactive
O=C(/C=C/c1ccc(Cl)c(Cl)c1)NCCCCCN1CCCN(C(=O)Nc2cccc(C(F)(F)F)c2)CC1	-2%	45%	1	96% (active)	inactive	inactive	inactive	inactive
O=c1cc(NCCCNCc2sc(Br)c(Br)c2Br)[nH]c2ccccc12	38%	0%	5	90% (active)	inactive	inactive	inactive	inactive
